ETS1 binding intensity data for 21 sequences are collected here from the supplement of paper PMC10681739.

The target of the test is T1, ETS1 (UniProt P14921).
T1 sequence: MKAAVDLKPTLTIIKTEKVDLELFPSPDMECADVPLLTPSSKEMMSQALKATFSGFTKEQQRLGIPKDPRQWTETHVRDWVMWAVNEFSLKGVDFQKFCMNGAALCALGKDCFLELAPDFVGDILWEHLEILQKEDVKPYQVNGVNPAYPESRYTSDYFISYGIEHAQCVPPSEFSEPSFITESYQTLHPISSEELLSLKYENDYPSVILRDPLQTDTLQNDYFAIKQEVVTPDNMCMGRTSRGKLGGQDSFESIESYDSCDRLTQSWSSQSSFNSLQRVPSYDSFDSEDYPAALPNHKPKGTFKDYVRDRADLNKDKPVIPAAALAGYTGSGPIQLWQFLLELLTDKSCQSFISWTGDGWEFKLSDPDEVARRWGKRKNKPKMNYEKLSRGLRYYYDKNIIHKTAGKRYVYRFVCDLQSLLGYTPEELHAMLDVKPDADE
Kind of test: ETS1 binding intensity (PBM fluorescence), ETS1 alone (arbitrary fluorescence units); higher = stronger binding. As to conditions: ETS1 concentration 1 nM; RUNX1 concentration 0 nM.
In turn, CTGGCAGGCCTCACTTCCTCACCACATGGCCCTCCC had an ETS1 binding intensity of 543.

On to GCTGCGCAGAGGAAACCAGGCTTGTTGGTTTTCATG, for which the ETS1 binding intensity was determined as 432.

In turn, GGGGGCAGGAAGCAGTGCAGCTCCTTAACCCACTTC yielded an ETS1 binding intensity of 842.

For the sequence TGGTGTGACCAGGATGTGAACCGCGGCAAGCTGCCT, the ETS1 binding intensity came to 995.

Regarding CTTTCGCTTCCTTTCCCCGCCTCTTAGTCCCGCAGA, the ETS1 binding intensity was 464.

In turn, GTGTTGGGTGGCTTCCTGCGGCGTTTCCACTCTCGC had an ETS1 binding intensity of 605.

As for TCTCTCTACGGAAGCTGGTAGGGCTGTGGGTGCTTC, the ETS1 binding intensity is 729.

On to GGGCTTCCGGCTGAACCCATGGCTGCGGGCTGTGCT, for which the ETS1 binding intensity worked out at 445.

Regarding GGGAGGAAGTGTGAAGGGACTTTTGTGGTGAGTGAT, the ETS1 binding intensity was determined as 549.

GCCACGCAGTTCCCTTCCTGCGGCGTCCTCCACACC displayed an ETS1 binding intensity of 561.

CTTCAGCCGCCACTTCCCCGCCCCCGCAGCCCGACA registered an ETS1 binding intensity of 936.

In the case of GAGCAGCGGGAGGAAGCTGCGGCGCGCAGAGCAGAG, the ETS1 binding intensity came out at 534.

On to CCTCCCGGCTTCCGTTCCTTGACCACCTCCTTCTCG, for which the ETS1 binding intensity was 560.

In turn, ACTTCCAGGAAGCCCCATAGTCCAGAAACCCACACA displayed an ETS1 binding intensity of 493.

CCGAGACACATGGGATGTGGGCGGGAGGAGGAATTG: the ETS1 binding intensity is 715.

Sequence CTCCCCCAGCACATCCTCTGCCACCGCTGCCTTTCC registered an ETS1 binding intensity of 579.

For ACCAGAACAGGAAATGTTAGTGGTTGAGTTAACGGT, the ETS1 binding intensity came out at 3760.

TGAAGTTCAGGGGGAAGTGGTTAGAGTCCCTGCGAG registered an ETS1 binding intensity of 494.

The sequence TCGGTGAAGGACGGAAGATGATAGCCACATTTCTTC displayed an ETS1 binding intensity of 512.

In the case of GCACCGTGGCACTTCCGCGAGCGCCGCAGGCCCTGC, the ETS1 binding intensity is 461.

As for CACCTGCCTTGCTTCCTGCGGTGCAACCGGCGGGAG, the ETS1 binding intensity came to 499.
